Test results: the supplement of paper PMC8728848
This is one part of a sample in which the strongest signals are shown more often than they occur.

Key:
Assay in all cases: glycan array binding signal (z-score within array); higher = stronger binding
Details in all cases: glycan notation: IUPAC condensed, linker removed
[1] = biological target: Fuc(a1-2)Gal(b1-3)GalNAc(a1-3)[Fuc(a1-2)]Gal(b1-4)Glc
Summary of the method: (§1)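 The Consortium for Functional Glycomics database supplied 3228 glycan arrays, of which those lacking an available protein sequence were dropped. The binding signal, a within-array Z-score, was averaged across arrays of the same protein sequence and across linkers. Negative scores can be read as non-binding.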

[2] = biological target: Fuc(a1-2)Gal(b1-4)Fuc(a1-3)]GlcNAc(b1-2)Man(a1-3)[Fuc(a1-2)Gal(b1-4)[Fuc(a1-3)]GlcNAc(b1-2)Man(a1-6)]Man(b1-4)GlcNAc(b1-4)GlcNAc
Summary of the method: as §1

[3] = biological target: Fuc(a1-2)Gal(b1-4)[Fuc(a1-3)]GlcNAc(b1-2)Man(a1-3)[Fuc(a1-2)Gal(b1-4)[Fuc(a1-3)]GlcNAc(b1-2)Man(a1-6)]Man(b1-4)GlcNAc(b1-4)[Fuc(a1-6)]GlcNAc
Summary of the method: as §1

[4] = biological target: Fuc(a1-2)Gal(b1-4)[Fuc(a1-3)]GlcNAc(b1-3)Gal(b1-4)[Fuc(a1-3)]GlcNAc(b1-3)Gal(b1-4)[Fuc(a1-3)]GlcNAc
Summary of the method: as §1

Fuc(a1-2)Gal6S(b1-4)Glc = biological target: Fuc(a1-2)Gal6S(b1-4)Glc
Summary of the method: as §1

[5] = biological target: Fuc(a1-2)[Gal(a1-3)]Gal(b1-3)GalNAc(b1-3)Gal(a1-4)Gal(b1-4)Glc
Summary of the method: as §1

[6] = biological target: Fuc(a1-2)[Gal(a1-3)]Gal(b1-4)[Fuc(a1-3)]Glc
Summary of the method: as §1

[7] = biological target: Fuc(a1-2)[Gal(a1-3)]Gal(b1-4)[Fuc(a1-3)]GlcNAc
Summary of the method: as §1

[8] = biological target: Fuc(a1-2)[GalNAc(a1-3)]Gal(b1-3)GlcNAc(b1-3)GalNAc
Summary of the method: as §1

[9] = biological target: Fuc(a1-2)[GalNAc(a1-3)]Gal(b1-4)Glc
Summary of the method: as §1

Fuc(a1-3)GlcNAc = biological target: Fuc(a1-3)GlcNAc
Summary of the method: as §1

[10] = biological target: Fuc(a1-3)[Gal(b1-4)]GlcNAc6S
Summary of the method: as §1

Gal(b1-3)Gal(b1-4)GlcNAc = biological target: Gal(b1-3)Gal(b1-4)GlcNAc
Summary of the method: as §1

[11] = biological target: Gal(b1-3)GlcNAc(a1-6)Gal(b1-4)GlcNAc
Summary of the method: as §1

[12] = biological target: Gal(b1-3)GlcNAc(b1-6)GalNAc
Summary of the method: as §1

[13] = biological target: Gal(b1-4)GlcNAc(b1-2)Man(a1-3)[Gal(b1-4)GlcNAc(b1-2)Man(a1-6)]Man(b1-4)GlcNAc(b1-4)[Fuc(a1-6)]GlcNAc
Summary of the method: as §1

[14] = biological target: Gal(b1-4)GlcNAc(b1-3)Gal(b1-4)GlcNAc
Summary of the method: as §1

[15] = biological target: Gal(b1-4)GlcNAc(b1-3)Gal(b1-4)GlcNAc(b1-3)Gal(b1-4)GlcNAc(b1-2)[Gal(b1-4)GlcNAc(b1-3)Gal(b1-4)GlcNAc(b1-3)Gal(b1-4)GlcNAc(b1-6)]Man(a1-6)[Gal(b1-4)GlcNAc(b1-3)Gal(b1-4)GlcNAc(b1-3)Gal(b1-4)GlcNAc(b1-2)Man(a1-3)]Man(b1-4)GlcNAc(b1-4)[Fuc(a1-6)]GlcNAc
Summary of the method: as §1

[16] = biological target: Gal(b1-4)GlcNAc(b1-3)Gal(b1-4)GlcNAc(b1-3)Gal(b1-4)GlcNAc(b1-3)Gal(b1-4)GlcNAc(b1-2)Man(a1-3)[Gal(b1-4)GlcNAc(b1-3)Gal(b1-4)GlcNAc(b1-3)Gal(b1-4)GlcNAc(b1-3)Gal(b1-4)GlcNAc(b1-2)Man(a1-6)]Man(b1-4)GlcNAc(b1-4)GlcNAc
Summary of the method: as §1

[17] = biological target: Gal(b1-4)GlcNAc(b1-3)GalNAc
Summary of the method: as §1

Gal(b1-4)GlcNAc6P = biological target: Gal(b1-4)GlcNAc6P
Summary of the method: as §1

[18] = biological target: Gal3S(b1-4)[Fuc(a1-3)]Glc6S
Summary of the method: as §1

GlcA(b1-6)Gal = biological target: GlcA(b1-6)Gal
Summary of the method: as §1

[19] = biological target: GlcNAc(a1-3)Gal(b1-4)GlcNAc
Summary of the method: as §1

[20] = biological target: GlcNAc(a1-4)Gal(b1-4)GlcNAc(b1-3)Gal(b1-4)Glc
Summary of the method: as §1

[21] = biological target: GlcNAc(b1-2)Man(a1-3)[GlcNAc(b1-4)][GlcNAc(b1-2)Man(a1-6)]Man(b1-4)GlcNAc(b1-4)GlcNAc
Summary of the method: as §1

[22] = biological target: GlcNAc(b1-2)[GlcNAc(b1-4)]Man(a1-3)[GlcNAc(b1-4)][GlcNAc(b1-2)[GlcNAc(b1-6)]Man(a1-6)]Man(b1-4)GlcNAc(b1-4)GlcNAc
Summary of the method: as §1

[23] = biological target: GlcNAc(b1-3)Gal(b1-4)GlcNAc(b1-2)Man(a1-3)[GlcNAc(b1-3)Gal(b1-4)GlcNAc(b1-2)Man(a1-6)]Man(b1-4)GlcNAc(b1-4)[Fuc(a1-6)]GlcNAc
Summary of the method: as §1

B1: LlpA (Arthrobacter sp) (protein)
chain: MGSSHHHHHHSSGLVPRGSHMTLHPETALRPGAAATSPNSRYRLLYQTDGNLVLYGPDGPLWDSGTNGHGAGACIMQADGNLVLYGPNDEYVWDTETDNNPGSRLVIQDDGNAVIYRPDGSPLWATETCQPPGSADSHVLQSGSTLTPTHGIRSANGLYGLLYQTDGNLVFYGPDGPLWDSGTNGRGAGACIMQPDGNLVLYGPHDEYVWDTETDNNPGSRLVIQDDGNAVIYRPDGNPTWVTGTH
glycan array binding signal (z-score) [1]: -0.605 | glycan array binding signal (z-score) [2]: 1.72 | glycan array binding signal (z-score) [3]: 1.97 | glycan array binding signal (z-score) [4]: -0.294 | glycan array binding signal (z-score) (Fuc(a1-2)Gal6S(b1-4)Glc): 0.733 | glycan array binding signal (z-score) [5]: -0.344 | glycan array binding signal (z-score) [6]: -1.15 | glycan array binding signal (z-score) [7]: 0.864 | glycan array binding signal (z-score) [8]: 2.37 | glycan array binding signal (z-score) [9]: -0.96 | glycan array binding signal (z-score) (Fuc(a1-3)GlcNAc): -0.654 | glycan array binding signal (z-score) [10]: 1.84 | glycan array binding signal (z-score) (Gal(b1-3)Gal(b1-4)GlcNAc): 0.043 | glycan array binding signal (z-score) [11]: -0.211 | glycan array binding signal (z-score) [12]: -0.718 | glycan array binding signal (z-score) [13]: 1.04 | glycan array binding signal (z-score) [14]: -0.238 | glycan array binding signal (z-score) [15]: 0.644 | glycan array binding signal (z-score) [16]: -0.527 | glycan array binding signal (z-score) [17]: -0.295 | glycan array binding signal (z-score) (Gal(b1-4)GlcNAc6P): 0.159 | glycan array binding signal (z-score) [18]: 2.1 | glycan array binding signal (z-score) (GlcA(b1-6)Gal): 0.793 | glycan array binding signal (z-score) [19]: 0.79 | glycan array binding signal (z-score) [20]: 0.389 | glycan array binding signal (z-score) [21]: -0.798 | glycan array binding signal (z-score) [22]: -0.159 | glycan array binding signal (z-score) [23]: 0.596
